Assay results taken from ChEMBL document CHEMBL1961873, “Compounds: GSK PKIS; Assays: Nanosyn kinase panel” (2012).

Columns and labels:
[1] = biological target: Tyrosine-protein kinase receptor UFO (Homo sapiens) (UniProt P30530); details: at 1 µM
[2] = biological target: Tyrosine-protein kinase Blk (Homo sapiens) (UniProt P51451); details: at 0.1 µM
[3] = biological target: Tyrosine-protein kinase Blk (Homo sapiens) (UniProt P51451); details: at 1 µM
[4] = biological target: T1, Cytoplasmic tyrosine-protein kinase BMX (Homo sapiens) (UniProt P51813); details: at 0.1 µM
T1 sequence (whole entry): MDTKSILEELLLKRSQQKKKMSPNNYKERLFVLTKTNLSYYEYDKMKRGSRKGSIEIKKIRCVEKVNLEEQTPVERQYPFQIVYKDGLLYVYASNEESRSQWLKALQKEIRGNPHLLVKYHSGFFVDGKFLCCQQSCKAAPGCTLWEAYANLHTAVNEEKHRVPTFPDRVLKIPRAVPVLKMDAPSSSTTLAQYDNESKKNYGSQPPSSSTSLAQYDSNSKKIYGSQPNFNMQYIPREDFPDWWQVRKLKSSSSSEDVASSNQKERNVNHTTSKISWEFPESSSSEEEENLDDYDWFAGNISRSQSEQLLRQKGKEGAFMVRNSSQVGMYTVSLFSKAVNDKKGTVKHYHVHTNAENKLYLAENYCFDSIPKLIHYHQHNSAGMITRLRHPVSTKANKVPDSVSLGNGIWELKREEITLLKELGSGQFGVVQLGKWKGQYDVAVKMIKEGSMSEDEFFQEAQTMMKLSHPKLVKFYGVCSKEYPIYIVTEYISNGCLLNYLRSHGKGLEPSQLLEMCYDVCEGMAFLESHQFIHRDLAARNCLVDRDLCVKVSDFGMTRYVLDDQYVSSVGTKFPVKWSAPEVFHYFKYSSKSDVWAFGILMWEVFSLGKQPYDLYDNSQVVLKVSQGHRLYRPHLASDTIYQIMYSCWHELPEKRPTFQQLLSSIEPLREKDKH

[5] = biological target: T1, Cytoplasmic tyrosine-protein kinase BMX (Homo sapiens); details: at 1 µM
[6] = biological target: Protein-tyrosine kinase 6 (Homo sapiens) (UniProt Q13882); details: at 0.1 µM
[7] = biological target: Protein-tyrosine kinase 6 (Homo sapiens) (UniProt Q13882); details: at 1 µM
[8] = biological target: Tyrosine-protein kinase BTK (Homo sapiens) (UniProt Q06187); details: at 0.1 µM
[9] = biological target: Tyrosine-protein kinase BTK (Homo sapiens) (UniProt Q06187); details: at 1 µM
[10] = biological target: Tyrosine-protein kinase CSK (Homo sapiens) (UniProt P41240); details: at 0.1 µM
[11] = biological target: Tyrosine-protein kinase CSK (Homo sapiens) (UniProt P41240); details: at 1 µM
[12] = biological target: T2, Discoidin domain-containing receptor 2 (Homo sapiens) (UniProt Q16832); details: at 0.1 µM
T2 sequence (whole entry): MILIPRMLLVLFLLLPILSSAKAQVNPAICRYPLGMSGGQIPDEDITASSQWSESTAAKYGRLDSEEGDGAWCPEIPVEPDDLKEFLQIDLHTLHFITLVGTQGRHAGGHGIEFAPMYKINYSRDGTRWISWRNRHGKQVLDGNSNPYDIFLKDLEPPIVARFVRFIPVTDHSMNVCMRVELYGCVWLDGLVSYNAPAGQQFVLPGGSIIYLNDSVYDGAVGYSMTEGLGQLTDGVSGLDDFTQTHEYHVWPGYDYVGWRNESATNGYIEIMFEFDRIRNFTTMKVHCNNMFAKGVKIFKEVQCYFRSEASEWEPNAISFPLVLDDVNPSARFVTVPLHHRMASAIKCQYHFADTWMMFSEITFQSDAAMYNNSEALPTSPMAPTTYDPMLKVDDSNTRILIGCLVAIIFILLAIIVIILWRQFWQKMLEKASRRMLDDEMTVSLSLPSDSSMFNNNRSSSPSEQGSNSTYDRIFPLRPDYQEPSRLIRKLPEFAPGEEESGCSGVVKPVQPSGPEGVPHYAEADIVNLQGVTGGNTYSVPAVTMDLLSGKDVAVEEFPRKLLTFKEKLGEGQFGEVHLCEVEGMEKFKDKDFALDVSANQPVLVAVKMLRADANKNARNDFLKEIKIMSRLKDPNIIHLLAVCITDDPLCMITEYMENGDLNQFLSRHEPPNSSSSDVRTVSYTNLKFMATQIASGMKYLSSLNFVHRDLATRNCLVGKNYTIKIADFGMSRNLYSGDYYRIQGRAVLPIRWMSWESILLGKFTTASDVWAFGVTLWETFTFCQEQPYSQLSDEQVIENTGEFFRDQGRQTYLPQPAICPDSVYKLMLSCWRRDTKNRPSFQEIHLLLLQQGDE

[13] = biological target: T2, Discoidin domain-containing receptor 2 (Homo sapiens); details: at 1 µM
[14] = biological target: Epidermal growth factor receptor (Homo sapiens) (UniProt P00533); details: at 0.1 µM
[15] = biological target: Epidermal growth factor receptor (Homo sapiens) (UniProt P00533); details: at 1 µM
[16] = tested on: Epidermal growth factor receptor (Homo sapiens), P00533 [L858R]; details: at 0.1 µM
[17] = tested on: Epidermal growth factor receptor (Homo sapiens), P00533 [L858R]; details: at 1 µM
[18] = tested on: Epidermal growth factor receptor (Homo sapiens), P00533 [L861Q]; details: at 0.1 µM
[19] = tested on: Epidermal growth factor receptor (Homo sapiens), P00533 [L861Q]; details: at 1 µM
[20] = tested on: Epidermal growth factor receptor (Homo sapiens), P00533 [T790M]; details: at 0.1 µM
Chain of Epidermal growth factor receptor (Homo sapiens), P00533 [T790M] (P00533 whole entry T790M): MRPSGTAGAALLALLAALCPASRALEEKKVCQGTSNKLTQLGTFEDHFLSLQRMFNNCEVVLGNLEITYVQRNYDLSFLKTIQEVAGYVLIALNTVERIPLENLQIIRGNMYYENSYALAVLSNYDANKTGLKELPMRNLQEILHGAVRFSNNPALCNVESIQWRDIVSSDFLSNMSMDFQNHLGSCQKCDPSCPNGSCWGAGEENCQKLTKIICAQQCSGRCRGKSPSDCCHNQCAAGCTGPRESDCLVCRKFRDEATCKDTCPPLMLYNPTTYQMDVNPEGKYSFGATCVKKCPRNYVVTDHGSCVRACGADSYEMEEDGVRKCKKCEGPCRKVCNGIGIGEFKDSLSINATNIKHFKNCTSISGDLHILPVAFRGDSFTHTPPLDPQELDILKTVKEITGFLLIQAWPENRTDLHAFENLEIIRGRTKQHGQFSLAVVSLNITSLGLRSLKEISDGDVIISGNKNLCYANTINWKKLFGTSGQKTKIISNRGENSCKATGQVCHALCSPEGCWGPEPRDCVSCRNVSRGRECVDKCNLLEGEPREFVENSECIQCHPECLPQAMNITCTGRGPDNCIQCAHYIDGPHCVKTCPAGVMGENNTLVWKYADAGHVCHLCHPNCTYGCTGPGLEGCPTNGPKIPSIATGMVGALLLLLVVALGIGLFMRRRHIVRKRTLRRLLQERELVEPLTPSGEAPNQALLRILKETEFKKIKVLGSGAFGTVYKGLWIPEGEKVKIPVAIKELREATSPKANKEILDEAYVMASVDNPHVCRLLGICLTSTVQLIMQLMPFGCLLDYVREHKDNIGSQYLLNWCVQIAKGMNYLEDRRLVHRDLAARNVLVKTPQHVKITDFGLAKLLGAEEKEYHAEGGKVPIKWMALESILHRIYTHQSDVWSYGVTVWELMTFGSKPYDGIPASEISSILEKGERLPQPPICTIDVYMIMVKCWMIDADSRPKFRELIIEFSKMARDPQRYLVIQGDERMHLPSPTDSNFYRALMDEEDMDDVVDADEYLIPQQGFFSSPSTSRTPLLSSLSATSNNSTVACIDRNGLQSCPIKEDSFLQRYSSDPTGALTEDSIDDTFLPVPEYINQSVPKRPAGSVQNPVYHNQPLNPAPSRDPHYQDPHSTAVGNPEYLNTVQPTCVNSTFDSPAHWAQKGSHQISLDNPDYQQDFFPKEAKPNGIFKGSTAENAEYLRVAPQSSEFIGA

Chain of Tyrosine-protein kinase CSK (Homo sapiens) (P41240 2-450 limits assumed): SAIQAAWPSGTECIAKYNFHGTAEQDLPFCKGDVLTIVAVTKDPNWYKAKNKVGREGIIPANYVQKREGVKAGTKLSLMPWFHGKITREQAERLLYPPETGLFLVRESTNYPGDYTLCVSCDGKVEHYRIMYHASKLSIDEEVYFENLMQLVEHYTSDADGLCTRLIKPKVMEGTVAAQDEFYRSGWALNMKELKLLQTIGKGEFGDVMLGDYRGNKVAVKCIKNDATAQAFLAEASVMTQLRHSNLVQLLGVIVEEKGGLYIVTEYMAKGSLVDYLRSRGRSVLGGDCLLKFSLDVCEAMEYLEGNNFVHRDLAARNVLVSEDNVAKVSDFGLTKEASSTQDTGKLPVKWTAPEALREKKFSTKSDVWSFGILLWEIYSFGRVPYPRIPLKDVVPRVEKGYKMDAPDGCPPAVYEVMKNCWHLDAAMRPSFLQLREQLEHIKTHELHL
Chain of Tyrosine-protein kinase BTK (Homo sapiens) (Q06187 whole entry): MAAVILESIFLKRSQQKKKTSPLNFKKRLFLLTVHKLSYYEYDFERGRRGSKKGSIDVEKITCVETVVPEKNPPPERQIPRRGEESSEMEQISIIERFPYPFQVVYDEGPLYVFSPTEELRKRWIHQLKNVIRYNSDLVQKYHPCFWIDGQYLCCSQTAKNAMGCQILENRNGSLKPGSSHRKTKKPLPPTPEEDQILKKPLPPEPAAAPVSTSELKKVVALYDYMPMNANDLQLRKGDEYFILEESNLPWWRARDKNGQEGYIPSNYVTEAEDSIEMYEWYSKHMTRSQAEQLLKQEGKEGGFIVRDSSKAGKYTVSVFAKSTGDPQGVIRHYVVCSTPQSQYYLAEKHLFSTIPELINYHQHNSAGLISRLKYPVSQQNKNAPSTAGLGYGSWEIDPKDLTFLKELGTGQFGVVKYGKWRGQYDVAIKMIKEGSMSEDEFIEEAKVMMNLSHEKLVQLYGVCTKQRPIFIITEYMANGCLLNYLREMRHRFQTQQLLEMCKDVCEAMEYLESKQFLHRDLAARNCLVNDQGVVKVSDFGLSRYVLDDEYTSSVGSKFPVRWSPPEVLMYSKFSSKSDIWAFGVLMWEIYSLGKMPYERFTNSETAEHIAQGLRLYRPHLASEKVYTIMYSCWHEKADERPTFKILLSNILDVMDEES
Chain of Protein-tyrosine kinase 6 (Homo sapiens) (Q13882 whole entry, looked up): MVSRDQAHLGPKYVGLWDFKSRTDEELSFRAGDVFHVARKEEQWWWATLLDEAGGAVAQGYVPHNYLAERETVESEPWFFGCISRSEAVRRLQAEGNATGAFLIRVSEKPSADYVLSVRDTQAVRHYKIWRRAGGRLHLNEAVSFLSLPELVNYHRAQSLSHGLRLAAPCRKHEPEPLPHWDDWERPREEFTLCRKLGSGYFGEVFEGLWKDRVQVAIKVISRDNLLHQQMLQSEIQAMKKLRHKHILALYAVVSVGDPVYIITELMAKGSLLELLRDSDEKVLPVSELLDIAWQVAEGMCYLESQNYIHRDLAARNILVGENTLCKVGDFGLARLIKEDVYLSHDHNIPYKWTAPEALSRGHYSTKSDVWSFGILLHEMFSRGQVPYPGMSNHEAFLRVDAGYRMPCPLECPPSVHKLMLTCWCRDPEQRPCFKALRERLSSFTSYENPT
Chain of Tyrosine-protein kinase receptor UFO (Homo sapiens) (P30530 whole entry): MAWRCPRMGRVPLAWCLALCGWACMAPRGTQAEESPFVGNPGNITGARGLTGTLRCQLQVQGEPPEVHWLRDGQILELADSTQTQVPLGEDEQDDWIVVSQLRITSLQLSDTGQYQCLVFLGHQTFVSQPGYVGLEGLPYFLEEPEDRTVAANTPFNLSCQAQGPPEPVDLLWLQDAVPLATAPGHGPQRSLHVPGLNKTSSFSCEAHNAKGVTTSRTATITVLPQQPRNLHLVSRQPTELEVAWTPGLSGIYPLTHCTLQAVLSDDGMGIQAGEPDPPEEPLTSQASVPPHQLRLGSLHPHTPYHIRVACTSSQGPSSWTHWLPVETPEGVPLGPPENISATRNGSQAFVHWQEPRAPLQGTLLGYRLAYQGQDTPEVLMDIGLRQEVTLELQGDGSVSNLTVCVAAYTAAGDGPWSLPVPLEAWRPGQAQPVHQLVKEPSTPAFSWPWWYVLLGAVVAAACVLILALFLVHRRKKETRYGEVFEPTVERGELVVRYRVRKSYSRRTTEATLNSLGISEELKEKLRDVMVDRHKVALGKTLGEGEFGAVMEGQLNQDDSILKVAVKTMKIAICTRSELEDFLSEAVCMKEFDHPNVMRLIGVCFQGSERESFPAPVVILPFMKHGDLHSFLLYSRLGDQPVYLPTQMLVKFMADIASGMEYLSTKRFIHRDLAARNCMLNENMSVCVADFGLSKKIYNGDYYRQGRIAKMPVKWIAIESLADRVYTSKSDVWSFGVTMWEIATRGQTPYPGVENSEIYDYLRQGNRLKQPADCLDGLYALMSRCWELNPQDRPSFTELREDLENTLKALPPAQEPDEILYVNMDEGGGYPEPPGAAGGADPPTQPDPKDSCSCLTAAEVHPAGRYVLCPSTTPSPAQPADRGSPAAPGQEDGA
Chain of Epidermal growth factor receptor (Homo sapiens) (P00533 whole entry): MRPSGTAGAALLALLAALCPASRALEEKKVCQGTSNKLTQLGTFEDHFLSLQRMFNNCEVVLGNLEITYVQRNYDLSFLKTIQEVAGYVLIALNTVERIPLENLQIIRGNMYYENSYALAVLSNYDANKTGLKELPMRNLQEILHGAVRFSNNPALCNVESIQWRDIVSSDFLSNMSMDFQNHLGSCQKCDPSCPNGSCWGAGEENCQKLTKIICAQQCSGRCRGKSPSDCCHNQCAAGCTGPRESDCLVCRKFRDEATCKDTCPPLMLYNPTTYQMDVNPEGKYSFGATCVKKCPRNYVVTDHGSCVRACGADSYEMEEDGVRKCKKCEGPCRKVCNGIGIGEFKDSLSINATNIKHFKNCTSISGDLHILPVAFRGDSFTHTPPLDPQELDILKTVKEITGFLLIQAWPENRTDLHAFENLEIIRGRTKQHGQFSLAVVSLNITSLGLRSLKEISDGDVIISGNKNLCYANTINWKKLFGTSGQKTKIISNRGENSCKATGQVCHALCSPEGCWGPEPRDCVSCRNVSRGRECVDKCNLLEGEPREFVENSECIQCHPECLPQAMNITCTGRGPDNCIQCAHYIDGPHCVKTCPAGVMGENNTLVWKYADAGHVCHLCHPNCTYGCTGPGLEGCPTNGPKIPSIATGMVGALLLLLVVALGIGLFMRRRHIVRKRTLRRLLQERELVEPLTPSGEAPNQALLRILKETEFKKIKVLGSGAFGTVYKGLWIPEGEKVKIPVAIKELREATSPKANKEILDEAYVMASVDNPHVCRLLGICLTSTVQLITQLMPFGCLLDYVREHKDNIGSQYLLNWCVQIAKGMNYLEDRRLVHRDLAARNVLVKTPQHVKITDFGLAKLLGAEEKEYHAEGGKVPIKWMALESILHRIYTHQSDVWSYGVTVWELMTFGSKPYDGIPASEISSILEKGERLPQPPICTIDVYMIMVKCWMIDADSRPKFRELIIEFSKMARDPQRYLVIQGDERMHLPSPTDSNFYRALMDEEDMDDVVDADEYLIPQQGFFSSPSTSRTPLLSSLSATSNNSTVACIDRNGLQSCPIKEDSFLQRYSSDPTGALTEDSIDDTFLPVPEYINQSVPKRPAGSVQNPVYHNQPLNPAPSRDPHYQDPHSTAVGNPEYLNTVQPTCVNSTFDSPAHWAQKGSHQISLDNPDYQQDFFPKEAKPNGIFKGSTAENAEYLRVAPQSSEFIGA

Compound	inhibition [1] [%]	inhibition [2] [%]	inhibition [3] [%]	inhibition [4] [%]	inhibition [5] [%]	inhibition [6] [%]	inhibition [7] [%]	inhibition [8] [%]	inhibition [9] [%]	inhibition [10] [%]	inhibition [11] [%]	inhibition [12] [%]	inhibition [13] [%]	inhibition [14] [%]	inhibition [15] [%]	inhibition [16] [%]	inhibition [17] [%]	inhibition [18] [%]	inhibition [19] [%]	inhibition [20] [%]
CN(C)c1cc2c(Nc3ccc4c(cnn4Cc4ccccc4)c3)ncnc2cn1	-3.44	3.2	22.6	3.53	20.8	5.3	29.2	1.09	9.11	6.06	27.6	1.06	3.09							
Nc1nccc(-c2c(-c3ccc(F)cc3)nn3cc(C(F)(F)F)ccc23)n1	5.17	0.6	1.08	-1.09	0.94	1.57	-4.29	0.89	0.4	-0.9	1.17	1.51	5.28	-0.27	3.78	1.74	11.4	-0.3	3.8	0.44
CN(C)C(=O)O[C@H]1CN[C@H](C#Cc2cc3ncnc(Nc4ccc(OCc5cccc(F)c5)c(Cl)c4)c3s2)C1	-1.68	2.47	4.23	-3.39	3.3	5.52	4.14	-1.08	0.74	0.6	2.76	1.62	1.98							
CCn1c(-c2nonc2N)nc2ccc(F)cc21	-5.29	3.96	4.5	5.08	6.05	4.83	8.38	0.19	-0.49	5.53	8.91	0.92	4.58	12.1	13.4	4.05	12.7	4.88	8.61	3
CN(C)C(=O)O[C@@H]1CN[C@@H](C#Cc2cc3ncnc(Nc4ccc(OCc5cccc(F)c5)c(Cl)c4)c3s2)C1	2.48	2.22	3.83	1.11	3.41	-0.15	2.41	-0.22	1.84	-1.53	-1.42	1.79	3.36							
Cc1nc(-c2ccccc2)n2nc(NCCCN3CCOCC3)ncc12	-0.92	2.04	4.14	3.56	5.57	-2.39	2.23	0.19	0.66	-0.24	1.69	1.13	1.28	5.65	7.11	1.69	4.22	0.9	1.99	-0.64
NS(=O)(=O)c1ccc(N/N=C2\C(=O)Nc3ccc(Cl)cc32)cc1	-3.81	2.51	6.13	-0.25	4.68	2.27	5.96	0.31	0.56	4.9	7.01	0.3	3.13	-0.16	5.53	2.02	5.32	1.9	3.4	0.9
c1ccc(Cc2nc3ccc(Nc4ncnc5ccccc45)cc3[nH]2)cc1	-3.16	2.78	7.6	5.75	5.59	5.48	5.84	0.25	1.7	8.17	30.9	0.85	1.06	24.3	67.2	2.32	11.3	12	22.2	2.05
Cc1ccc2c(c1)/C(=N/Nc1ccc(S(N)(=O)=O)cc1)C(=O)N2	2.86	0.29	11.2	1.94	-0.8	-3.49	-3.16	0.42	3.78	-2.97	-6.97	-0.42	-0.71	-0.37	0.75	-1.56	-1.97	-0.23	-4.18	-0.84
NC(=O)c1sc(-n2cnc3ccccc32)cc1OCc1ccccc1Br	-4.14	2.16	3.7	3.03	4.96	1.74	7.25	-0.65	-0.19	1.13	2.18	1.76	1.6	1.88	0.93	-0.06	5	1.71	2.89	1.26
CN1CCN(C(=O)c2ccc(NC(=O)Nc3ccc(N(C)c4ccnc(Nc5ccc(CS(C)(=O)=O)cc5)n4)cc3)cc2)CC1	11.9	2.76	24.4	19.1	68	-1.96	13.5	1.59	16	-1.19	12.6	66	85	4.52	7	-3.46	2.15	1.12	4.44	-0.46
NS(=O)(=O)c1ccc(Nc2cc(-c3cccc(O)c3)n[nH]2)cc1	-5.6	3.31	6.67	-0.08	4.72	4.78	6.34	-0.39	0.41	4.63	5.32	2.49	3.91	0.67	1.98	5.34	5.18	3.68	1.85	2.46
Nc1nccc(C#Cc2cncnc2Nc2ccc(OCc3cccc(F)c3)c(Cl)c2)n1	1.72	3.54	5.98	1.74	8.65	4.52	3.74	0.96	7.04	10.2	3.09	1.14	4.7							
CCn1c(-c2nonc2N)nc2c(C#CC(C)(C)O)nc(OCCNC)cc21	-6.1	1.45	3.35	3.16	6.56	5.42	3.09	-1.33	-0.61	1.36	5.91	1.73	2.04	0.82	0.07	1.22	3.32	1.91	2.32	1.88
Cc1cc(O)cc(C)c1/C=C/c1cncc(C(=O)N(C)C)c1	3.27	2.94	3.78	-2.2	5.69	2.85	6.32	1.28	1.08	4.08	7.46	4	6.51	3.09	6.63	2.7	3.1	3.53	2.99	1.24
N#Cc1c(NC(=O)c2ccccc2F)sc2c1CCCC2	2.38	-0.71	0.42	-1.17	-1.62	0.56	-1.93	0.32	-0.23	-1.65	-5.02	-1.61	-1.14	2.1	4	1.21	3.66	-0.67	-1.19	-2.41
CCOc1nccc2c1nc(-c1nonc1N)n2CC	-0.05	3.42	2.55	1.6	1.81	0.8	2.85	1.49	2.44	3.08	7.45	4.52	5.68	2.26	1.18	4.22	7.51	4.18	5.85	1.6
O=C1Nc2ccc(-c3cccnc3)cc2C1=Cc1cc(Br)c(O)c(Br)c1	-2.44	2.77	10.8	-2.3	4.31	4.36	10.7	0.22	1.61	4.14	-1.69	2.03	5.97	-0.06	5.08	4.88	10.5	2.92	2.2	2.3
c1ccc(Nc2ncc(-c3ccccc3)o2)cc1	-3.74	1.98	5.16	1.56	7.49	3.8	7.06	-0.11	0.49	4.22	3.75	2.39	7.24	4.96	10.5	4.87	2.77	2.75	4.14	2.39
CS(=O)(=O)Nc1cccc(-c2ccc3c(NC(=O)C4CC4)n[nH]c3c2)c1	1.68	0.09	4.51	4.15	1.52	-1.65	-2.5	0.45	1.66	-2.14	-2.39	0.9	0.99	0.81	0.31	-0.89	-1.93	1.44	-2.52	-1.89
FC(F)(F)c1ccc(-c2nn3ncccc3c2-c2ccnc(Nc3ccc4c(c3)OCCO4)n2)cc1	7.56	3.74	15.7	2.61	0.4	-0.58	12	0.26	7.22	-0.13	6.46	8.59	24.9	6.78	19.2	5.78	40.1	4.86	27.6	0.49
OCc1ccc(-c2nc(-c3ccccn3)c(-c3ccc4c(c3)OCO4)[nH]2)cc1	-3.37	3.13	5.92	-2.19	4.67	4.49	5.07	3.02	3.51	3.92	3.94	2.68	4.73	3.69	6.33	3.45	1.89	3.49	-0.4	2.68
[O-][S+]1CCN(Cc2ccc(-c3ccc4ncnc(Nc5ccc(OCc6ccccc6)c(Cl)c5)c4c3)o2)CC1	0.46	-0.34	6.7	0.31	2.05	0.38	11	-1.44	-0.83	-0.03	1.54	0.28	1.54							
COc1cc(/C=N/Nc2ncnc3c2cnn3C(C)C)ccc1O	-0.23	4.73	45	2.71	17.1	1.02	4.8	-0.92	0.84	0.38	-1.57	-0.03	-1.45	6.39	9.9	3.23	12.2	2.56	3.26	0.17
COC(=O)c1cncc(/C=C/c2c(C)cc(O)cc2C)c1	-5.3	3.73	13.6	4.1	29.6	11.4	50.2	1.9	2.92	4.04	24.8	1.69	10.3	0.29	3.19	2.6	11.5	3.47	7.07	2.64
COc1ccc(-c2nn3ncccc3c2-c2ccnc(Nc3cccc(C(F)(F)F)c3)n2)cc1	-2.69	2.61	7.74	2.37	-4.27	2.5	17.9	0.09	1.7	2.1	7.02	2.63	22	9.51	19.1	4.1	21.7	2.85	11.8	1
